# Measured values taken from PMC5540273 (PLoS ONE, 2017).
# System: T1, DLK
# T1 construct: gene MAP3K12
# Details: concentration: 1 μM, replicates: in singlicate; n = 1
# 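Note: KINOMEscan kinase panel screen.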
row,Structure (SMILES),%Inh [%]
1,CCn1c(-c2ccoc2)nc2cnccc21 [SB-733887],7
2,O=c1cc(N2CCOCC2)nc2n(Cc3ccc(F)c(Cl)c3)ccn12 [GSK2297099],6
3,Cc1cccc(-c2nc(Nc3ccc4c(cnn4C)c3)c3ccccc3n2)n1 [GW876731],0
4,Cl.NS(=O)(=O)c1cccc(Nc2cc(-c3ccc(F)cc3)n[nH]2)c1 [GW824645],0
5,COc1cc(Nc2nccc(N3CCC(NC(=O)C4COc5ccccc5O4)C3)n2)cc(OC)c1OC (centres unmarked) [GSK1379761],60
6,COC(=O)c1c(-c2ccccc2)c2cc(Br)ccc2c(=O)n1Cc1ccc(NC(=O)CCC(=O)O)cc1,0
7,CN1C(=O)C(Nc2cc(Cl)c(O)c(Cl)c2)=C(c2ccc(Cl)cc2)C1=O [SB-404321],33
8,CCC(=O)c1c(-c2ccccc2)c2cc(Cl)ccc2c(=O)n1Cc1cc(S(C)(=O)=O)n(CC(N)=O)n1,0
9,Nc1ncnc2c1ncn2-c1ccc(Cl)cc1 [AH2635],27
10,O=C(NCc1cccs1)c1cc(C(=O)c2c(Cl)cccc2Cl)c[nH]1 [GW823670],0
11,CCn1c(-c2nonc2N)nc2ccccc21 [SB-693162/GW549034],0
12,O=C(NCCNc1ccnc(Nc2ccc(F)cc2)n1)Nc1ccc2c(c1)OCO2 [GSK1379882],5
13,COc1ccc(Nc2nccc(N3CCC(NS(=O)(=O)c4ccc(NC(C)=O)cc4)C3)n2)cc1 (centres unmarked) [GSK1379729],23
14,COc1cc2nccc(Nc3cccc(Oc4ccccc4)c3)c2cc1OC.Cl [GW284543],24
